# From PubChem BioAssay
# Compounds with a hit are over-represented: about 17% of the library has one in this group of screens.
# TDP1 cell noCPT: qHTS for Inhibitors of human tyrosyl-DNA phosphodiesterase 1 (TDP1): qHTS in cells in absence of CPT; DT40 Tdp1-/- hTDP1 cells, no CPT, ATP luminescence, 48 h; Potency, µM (doses to about 46.2 µM), for the others: at the highest dose activity change, negative = growth inhibition, most hits filed as inhibitors; 15% of 420,000 active; further: on the % scale 0 is the no-effect control and ±100 the full control effect; nearly all actives have a fitted effect of over 55% in size
#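 Readout: luminescence from CellTiter-Glo after 30 min in the dark at RT. Cells: DT40 Tdp1-/- with stable hTDP1, 400/well. Exposure: compounds alone, ≥48 hr, 37 °C.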
# TGFb SMAD3 inh: TGF-b pathway inhibition | HepG2 CAGA-GFP TGF-b/SMAD3 reporter, GFP fluorescence, 18 h; TGF-beta stimulated, 500 pg/mL final | Potency, µM (doses to about 46.1 µM), for the others: at the top dose activity, negative = inhibition, hits mostly inhibitors | 1.2% of 410,000 active | AID 588855; further: on the % scale 0 is the no-effect control and ±100 the full control effect; nearly all actives have a fitted effect of over 65% in size
#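 First, reporter cells (HEPG2 CAGA-GFP) rested 2 h at 37 degrees C. Next, compounds were pinned in and TGF-beta added to 500 pg/mL final. After 18 h, GFP was imaged per cell and summed per well.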
# TDP1 cell CPT: DT40-hTDP1 cell growth loss with CPT | 12% of 420,000 active | Potency, µM (titrated, usually from 46.2 µM), for the others: at the highest dose activity change, negative = growth inhibition, actives largely listed as inhibitors | chicken DT40 Tdp1-/-;hTDP1 cells + 20 nM CPT, ATP luminescence, 48 h; further: on the % scale 0 is the no-effect control and ±100 the full control effect; nearly all actives have a fitted effect of over 55% in size
#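 Chicken DT40 Tdp1-/- cells stably complemented with human TDP1 were seeded at 400 cells/well in medium containing 20 nM camptothecin, exposed to pin-transferred compounds, and grown at 37 °C for at least 48 hr. Viability was read as ATP luminescence.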
# HepG2 tox: HepG2 cytotoxicity, counter-screen for TGF-b inhibitors; HepG2 CAGA-GFP viability, ATP luminescence, 18 h; Potency, µM (titrated, usually from 46.1 µM), inactives show at the highest dose activity change, negative = cytotoxicity, most hits filed as cytotoxic; 0.76% of 410,000 active
#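 HepG2 CAGA-GFP cells (1000/well, DMEM with 1% FBS) received compound, then TGF-beta at 500 pg/mL final, and were incubated 18 hours at 37 degrees C. Viability was read by CellTiter-Glo luminescence. Media-only wells were set as complete cell-killing and DMSO as no toxicity.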
# HT1080 IDH1KD tx: toxicity to HT-1080 IDH1 knockdown cells (counter line) | HT-1080 IDH1 knockdown viability, ATP luminescence, 48 h | Potency, µM (titrated, usually from 46.1 µM), for inactives: at the top dose activity, negative = toxicity, actives largely listed as cytotoxic | 2% of 360,000 active | AID 686971;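 further: 0% = DMSO wells and -100% = cell-free medium wells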
#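 HT-1080-IDH1KD cells (IDH1 knocked down), 750/well in RPMI with 5% FBS, treated with compound 48 h at 37 degrees C. Viability by CellTiter-Glo luminescence, normalised to DMSO and no-cell wells; concentration-response curves classed.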
# HT1080NT lethal: kills 2HG-producing HT-1080-NT fibrosarcoma cells; HT-1080-NT fibrosarcoma viability, CellTiter-Glo ATP luminescence, 48 h; Potency, µM (top dose mostly 46.1 µM), without a hit: top-dose activity, negative = less viability, most hits filed as cytotoxic; 1.6% of 360,000 active; AID 686970;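 further: NT is the 2HG producing partner of a matched IDH1 knockdown line; 0% = DMSO-treated cells and -100% = media-only wells without cells; nearly all actives have a fitted effect of over 55% in size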
#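 HT-1080-NT; 750 cells/well; 5% FBS RPMI; 48 h compound, 37 degrees C; CellTiter-Glo luminescence; curve fitting and curve-class assignment.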
# Active calls of the source: *; ? = inconclusive; nt = no result shown; [ ] = remark or other dose. The call rests on the fitted dose curve; in most records, active means well fitted curve in the direction sought with a large enough effect; inconclusive means small, poorly fitted or top-dose-only effect, or another doubt; inactive means no such curve, though single readings can be large; an effect the other way counts as inactive or inconclusive. Potency means the concentration at half of the fitted maximal effect.
SMILES,TDP1 cell noCPT,TGFb SMAD3 inh,TDP1 cell CPT,HepG2 tox,HT1080 IDH1KD tx,HT1080NT lethal
CCOc1ccc(NC(=O)CN(C)C(=O)c2ccccc2CCc2ccccc2)cc1OCC,?,2%,21µM*,-7%,-1%,-3%
CCN1CCN(C(=S)Nc2ccccc2Cl)CC1,?,-4%,11µM*,-58%,7%,3%
Cc1cc(C)n(CC(=O)c2ccc(Cl)cc2)n1,8%,-31%,12%,-24%,7%,0%
CN(C)c1nc(-c2cccc(NS(C)(=O)=O)c2)nc2ccccc12,-23%,nt,-7%,nt,nt,nt
O=C(CSc1ccc2nnc(-c3ccccn3)n2n1)Nc1ccc2c(c1)OCO2,-21%,-14%,3%,-2%,10%,-2%
Cc1ccc(NC(=O)c2cc3c([nH]c2=O)CC(c2ccccc2)CC3=O)cc1 (stereo unspecified),?,-2%,?,-8%,nt,nt
COc1ccc(OC)c(NC(=O)c2nnn(Cc3ccc(Br)cc3F)c2N)c1,18µM*,-2%,8.2µM*,-21%,-13%,-8%
Cc1cc(=O)[nH]c(N2CCCNCC2)n1,-13%,5%,-29%,3%,8%,3%
CC(C)(C)c1ccc(S(=O)(=O)N2CCN(c3nc(-c4ccccc4)nc4ccccc34)CC2)cc1,-23%,0%,-19%,-13%,nt,nt
COc1ccc(S(=O)(=O)NCc2ccccn2)cc1NC(=O)c1ccccc1,4.1µM*,-4%,4.6µM*,-3%,13µM*,8.2µM*
CCN(CC)C(=O)c1c(NC(=O)c2ccccc2F)sc2c1CCC(C(C)(C)C)C2 (stereo unspecified),?,0%,23µM*,-24%,nt,nt
CN1c2ccccc2Sc2cc(N)ccc21,16µM*,-18%,-23%,-12%,-18%,?
CCOC(=O)N1CCC(NC(=O)c2ccc3c(c2)N(Cc2cc(C)ccc2C)C(=O)c2ccccc2S3(=O)=O)CC1,12µM*,nt,?,-17%,nt,nt
COc1ccc(Cl)cc1NC(=O)CCCS(=O)(=O)c1nc(-c2ccc(OC)c(OC)c2)cc(C(F)(F)F)n1,2.1µM*,2.8µM*,1.5µM*,14µM*,nt,nt
CC(CNS(=O)(=O)c1ccccc1)(c1ccccc1)N1CCOCC1 (stereo unspecified),-14%,-4%,-8%,4%,11%,18%
COc1ccc(Cl)cc1NS(=O)(=O)c1cccc2cccnc12,?,-22%,?,-18%,?,-24%
COc1ccc(Cn2c(SCc3ccc(C(=O)NCc4cccs4)cc3)nc3cccnc32)cc1,-79%,-29%,?,-35%,nt,nt
O=C(O)CC(CC(=O)NCC(O)c1ccccc1)c1ccccc1 (stereo unspecified),3%,13%,3%,3%,8%,3%
Cc1sc(-c2cc3ccccc3oc2=O)nc1-c1ccc(Cl)cc1,-8%,0%,16%,-4%,nt,nt
COc1ccc2[nH]cc(CCNc3ncnc4ccc(-c5cccc(C#N)c5)cc34)c2c1,?,nt,21µM*,nt,nt,nt
CCCn1c(-c2ccc(S(=O)(=O)N3CCOCC3)cc2)csc1=Nc1ccc(OCC)cc1,2.9µM*,-22%,4.1µM*,-15%,nt,nt
CC(C)Oc1ccc(C(=O)Nc2ccc(-c3nc4ccccc4s3)cc2)cc1,?,-37%,10µM*,4%,nt,nt
COc1ccccc1C(=O)Nc1ccc2c(c1)CCCN2C(=O)c1ccccc1,13µM*,2%,16µM*,13µM*,15µM*,18µM*
